Experimental findings from PubChem BioAssay (NCI) are described below.

Several values for one entry are separate records, joined by “and”; a condition that tells them apart may be missing. Equal entries are not always repeated. Compounds without any hit were thinned out: in the full panel of roughly 83,000, 20% have a hit.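 Negative percent growth values reflect cell death: -40 means 40% of the cells present at the start died, and -100 means all died.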 Unmarked numbers belong to inactive results. Activity calls are given as the source filed them. Starred links: 1 amine or outer side, 2 acyl side, 3 side chain; linkers in the order of their positions; H or OH if unused. Positions of bridges follow the written chain, without caps; N, C: chain ends. Non-standard residues stand in square brackets, D forms with d. Residues, ends and D or L forms follow the SMILES beside them. Chains are numbered I, II in the order given. Actinocin(9to1) = Cc1c2oc3c(C)ccc(C(=O)[*:1])c3nc-2c(C(=O)[*:2])c(N)c1=O; aThr = C[C@H](O)[C@H](N)C(=O)O; NMeV = CN[C@H](C(=O)O)C(C)C; Sar = CNCC(=O)O

The test system of the first experiment is NCI-H226 lung. As to the kind of experiment: NCI-60 one-dose screen, 48 h (100 = growth as untreated, 0 = no growth, -100 = all killed). As to conditions: 0.0025 µM. As to the method: Growth inhibition of the NCI-H226 human Non-Small Cell Lung tumor cell line is measured as a screen for anti-cancer activity. Cells are grown in 96 well plates and exposed to the test compound for 48 hours. Compounds are tested at a single concentration, which is 10^-5 M for most compounds. The reported endpoint is percent growth (GI% or GIPRCNT), where numbers from 0 - 100% represent growth inhibition, and numbers from -100% - 0 represent cell death. For example, a value of 40 represents 60% growth inhibition. A value of 0 means no net growth occurred over the course of the experiment. A value of -40 indicates 40% of cells at the beginning of the experiment died by the end of the experiment. A value of -100 means all cells are dead at the end of the experiment.
NCI-60 Human Tumor Cell Lines Screen was performed using the standard one-dose NCI protocol, which is described in more detail at https://dtp.cancer.gov/discovery_development/nci-60/default.htm.
Compounds with GIPRCNT values below 10 were considered active. Activity score was based on GIPRCNT using the following formula: […]
Score is 0 for GIPRCNT values of 100 or above, 50 for GIPRCNT values of 0, and 100 for GIPRCNT values of -100.
On to `Cc1c2oc3c(C)ccc(C(=O)N[C@@H]4C(=O)N[C@H](C(C)C)C(=O)N5CCC[C@H]5C(=O)N(C)CC(=O)N(C)[C@@H](C(C)C)C(=O)O[C@H]4C)c3nc-2c(C(=O)N[C@@H]2C(=O)N[C@H](C(C)C)C(=O)N3CCC[C@H]3C(=O)N(C)CC(=O)N(C)[C@@H](C(C)C)C(=O)O[C@H]2C)c(N)c1=O` (I: [aThr][dV]P[Sar][NMeV] / II: [aThr][dV]P[Sar][NMeV]; ester I:1-I:C, II:1-II:C; linker I:N-II:N via Actinocin(9to1)), for which the growth was 57.3%.

The experiment is the same for the next values; noted with them: 10 µM.
Regarding `CN1CCN(c2ccc3nc(-c4ccc5nc(-c6ccc(O)cc6)[nH]c5c4)[nH]c3c2)CC1`, the growth was 88.5%. With `O=c1[nH]cc(F)c(=O)[nH]1`, the growth is 85.2% and 94.1%. The same measure, in the same setting: as for `BrC/C=C/C[P+](c1ccccc1)(c1ccccc1)c1ccccc1`, the figure is 76.2%; as for `Cc1c2oc3c(C)ccc(C(=O)N[C@@H]4C(=O)N[C@H](C(C)C)C(=O)N5CCC[C@H]5C(=O)N(C)CC(=O)N(C)[C@@H](C(C)C)C(=O)O[C@H]4C)c3nc-2c(C(=O)N[C@@H]2C(=O)N[C@H](C(C)C)C(=O)N3CCC[C@H]3C(=O)N(C)CC(=O)N(C)[C@@H](C(C)C)C(=O)O[C@H]2C)c(N)c1=O` (I: [aThr][dV]P[Sar][NMeV] / II: [aThr][dV]P[Sar][NMeV]; ester I:1-I:C, II:1-II:C; linker I:N-II:N via Actinocin(9to1)), -12.4% (active); as for `CN(C)CCC(=O)c1c[nH]c2ccccc12`, 105%.

Take `O=C(/C(=C/c1ccccc1)CBr)c1ccccc1`: the growth is 93%. Same read-out and setting: as for `Cc1cc(NCCCN(C)C)c2ccc3c(ccc4c(NCCCN(C)C)cc(C)nc43)c2n1`, the figure is -56.6% (active); as for `CSc1ccc2c(c1)C(N1CCN(C)CC1)Cc1ccccc1S2` (stereo unspecified), 55.3%; as for `Nc1ccc2cc(Br)c3ccccc3c2c1`, 59.4%. Take `N#C/C(=C1C=C/C(=N\O)C(Cl)=C\1)c1ccccc1`: the growth was 87.8%.

As to `CCCCCCCCCCCCCCCCCN`, the growth was 111%. The same measure, in the same setting: as for `S=c1[nH]nc(Cc2ccccc2)c(=S)[nH]1`, the figure is 103%; as for `COc1cc(C(C)(C)C)cc(OC)c1C(O)(c1c(OC)cc(C(C)(C)C)cc1OC)c1c(OC)cc(C(C)(C)C)cc1OC`, -65.7% (active).

For the molecule `Cc1cnc(/C=N\NC(N)=S)c2cccc(N)c12`, the growth was 4.78% (active).

The experiment is the same for the next values; noted with them: 25 µM.
As to `O=c1[nH]cc(F)c(=O)[nH]1`, the growth is 69.5%.
